Measured values reported in the supplement of paper PMC10849652.
About 8,800 targets were measured; listed, in parts, are those with a hit and a random draw of the rest. About 0.5% of all pairs of compound and target were hits.

compound: NC1(c2ccc(-c3nc4ccn5c(=O)[nH]nc5c4cc3-c3ccccc3)cc2)CCC1; assay: log2 fold change, soluble protein after heating vs DMSO (PISA); higher = thermal stabilisation; K562 lysate, 10 uM; active = over 0.2 and 3.5 SD of the protein, either way, in both replicates (recomputed)
Procedure, shortened: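 A 30 min treatment with 10 μM compound was applied to crude K562 extract at 1 mg/mL protein in PBS pH 7.4 with 1 mM MgCl2. Heating for 3 min spanned 48°C-58°C, after which aliquots were pooled, adjusted to 0.5% NP-40 at 4°C and spun at 21,000xg for 90 min. TMTpro 16plex LC-MS/MS of the supernatant, with channel sums equalised, gave values recorded as log-two fold change in thermal stability against solvent controls, from duplicates.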

Chain of UniProt Q8N4Q1 (Q8N4Q1 whole entry, looked up): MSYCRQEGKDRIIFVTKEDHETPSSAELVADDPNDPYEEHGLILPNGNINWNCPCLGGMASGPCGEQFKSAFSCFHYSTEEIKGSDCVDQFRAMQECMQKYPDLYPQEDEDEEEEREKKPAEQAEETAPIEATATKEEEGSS
Chain of UniProt Q8TAP6 (Q8TAP6 whole entry, looked up): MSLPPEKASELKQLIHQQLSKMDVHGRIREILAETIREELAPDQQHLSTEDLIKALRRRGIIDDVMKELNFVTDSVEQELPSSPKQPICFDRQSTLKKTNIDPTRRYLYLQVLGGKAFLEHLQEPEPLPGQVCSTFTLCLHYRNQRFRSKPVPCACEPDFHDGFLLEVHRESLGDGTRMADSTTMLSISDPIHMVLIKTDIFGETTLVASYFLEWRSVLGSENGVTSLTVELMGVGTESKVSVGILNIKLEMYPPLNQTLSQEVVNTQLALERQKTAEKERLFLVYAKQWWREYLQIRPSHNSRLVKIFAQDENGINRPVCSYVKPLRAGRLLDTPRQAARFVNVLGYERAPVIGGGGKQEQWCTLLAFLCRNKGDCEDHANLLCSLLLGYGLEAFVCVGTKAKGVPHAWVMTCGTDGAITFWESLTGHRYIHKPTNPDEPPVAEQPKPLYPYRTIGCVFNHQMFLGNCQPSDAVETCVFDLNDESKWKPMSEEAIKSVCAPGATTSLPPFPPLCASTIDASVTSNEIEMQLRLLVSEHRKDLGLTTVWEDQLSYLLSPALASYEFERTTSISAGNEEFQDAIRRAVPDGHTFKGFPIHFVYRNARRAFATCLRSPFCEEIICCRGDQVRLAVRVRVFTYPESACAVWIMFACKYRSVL
Chain of UniProt Q9ULG6 (Q9ULG6 whole entry, looked up): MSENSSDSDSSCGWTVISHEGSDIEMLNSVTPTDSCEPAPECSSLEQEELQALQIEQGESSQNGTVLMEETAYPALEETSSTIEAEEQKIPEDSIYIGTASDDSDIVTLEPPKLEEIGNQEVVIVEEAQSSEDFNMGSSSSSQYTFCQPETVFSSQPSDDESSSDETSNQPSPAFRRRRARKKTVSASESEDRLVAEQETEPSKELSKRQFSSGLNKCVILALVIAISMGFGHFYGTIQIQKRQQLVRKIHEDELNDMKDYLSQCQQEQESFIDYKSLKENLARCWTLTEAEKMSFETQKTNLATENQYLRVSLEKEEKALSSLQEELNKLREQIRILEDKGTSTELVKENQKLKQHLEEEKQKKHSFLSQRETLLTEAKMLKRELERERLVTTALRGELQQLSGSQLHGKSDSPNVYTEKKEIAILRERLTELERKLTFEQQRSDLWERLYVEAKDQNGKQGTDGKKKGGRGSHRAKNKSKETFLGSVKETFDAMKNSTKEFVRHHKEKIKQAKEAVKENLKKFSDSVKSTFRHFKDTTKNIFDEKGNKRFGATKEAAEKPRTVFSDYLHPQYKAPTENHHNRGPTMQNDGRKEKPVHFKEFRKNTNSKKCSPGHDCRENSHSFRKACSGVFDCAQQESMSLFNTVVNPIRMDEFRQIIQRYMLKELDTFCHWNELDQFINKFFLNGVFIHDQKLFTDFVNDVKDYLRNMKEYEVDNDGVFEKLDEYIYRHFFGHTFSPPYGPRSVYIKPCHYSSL
Chain of UniProt P14635 (P14635 whole entry, looked up): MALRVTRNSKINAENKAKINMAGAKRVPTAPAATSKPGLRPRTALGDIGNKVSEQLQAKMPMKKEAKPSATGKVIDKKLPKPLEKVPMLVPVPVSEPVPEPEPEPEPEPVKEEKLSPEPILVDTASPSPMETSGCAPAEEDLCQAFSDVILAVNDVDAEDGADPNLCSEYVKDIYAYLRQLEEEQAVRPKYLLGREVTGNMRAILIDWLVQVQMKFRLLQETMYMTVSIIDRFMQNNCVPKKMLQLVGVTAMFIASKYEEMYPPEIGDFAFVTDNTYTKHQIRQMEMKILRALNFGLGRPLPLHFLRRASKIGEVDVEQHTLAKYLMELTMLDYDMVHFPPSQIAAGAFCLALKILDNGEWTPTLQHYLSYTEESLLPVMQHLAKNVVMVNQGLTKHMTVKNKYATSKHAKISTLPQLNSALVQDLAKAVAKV
Chain of UniProt O95429 (O95429 whole entry, looked up): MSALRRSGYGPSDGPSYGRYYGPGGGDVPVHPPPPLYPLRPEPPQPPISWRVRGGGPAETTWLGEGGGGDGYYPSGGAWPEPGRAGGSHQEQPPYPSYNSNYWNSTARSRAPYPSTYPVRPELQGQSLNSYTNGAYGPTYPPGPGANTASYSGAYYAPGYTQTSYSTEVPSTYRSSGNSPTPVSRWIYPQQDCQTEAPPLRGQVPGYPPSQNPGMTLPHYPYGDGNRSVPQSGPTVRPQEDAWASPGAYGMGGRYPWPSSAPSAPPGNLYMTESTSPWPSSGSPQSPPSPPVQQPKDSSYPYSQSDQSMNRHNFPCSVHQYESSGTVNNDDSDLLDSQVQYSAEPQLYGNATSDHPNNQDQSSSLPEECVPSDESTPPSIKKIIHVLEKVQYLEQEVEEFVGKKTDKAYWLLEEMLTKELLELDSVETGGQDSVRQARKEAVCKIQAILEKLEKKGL
Chain of UniProt Q9UEE9 (Q9UEE9 whole entry, looked up): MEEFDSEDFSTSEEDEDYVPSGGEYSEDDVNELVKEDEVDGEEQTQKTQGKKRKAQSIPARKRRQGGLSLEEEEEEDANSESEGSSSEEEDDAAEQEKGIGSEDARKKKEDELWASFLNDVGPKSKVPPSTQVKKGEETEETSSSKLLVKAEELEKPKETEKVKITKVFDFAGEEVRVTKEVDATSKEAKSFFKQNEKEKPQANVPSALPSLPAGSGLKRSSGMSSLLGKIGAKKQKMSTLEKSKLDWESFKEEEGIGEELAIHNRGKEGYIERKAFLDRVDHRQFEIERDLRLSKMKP
Chain of UniProt Q9HB09 (Q9HB09 whole entry, looked up): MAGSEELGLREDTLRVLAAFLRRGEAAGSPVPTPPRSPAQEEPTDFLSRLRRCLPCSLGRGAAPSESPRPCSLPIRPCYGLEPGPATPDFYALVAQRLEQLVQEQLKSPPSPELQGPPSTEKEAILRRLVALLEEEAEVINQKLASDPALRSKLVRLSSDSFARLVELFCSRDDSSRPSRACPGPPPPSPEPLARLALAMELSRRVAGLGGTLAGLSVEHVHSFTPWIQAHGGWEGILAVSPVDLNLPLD
Chain of UniProt Q8NBU5 (Q8NBU5 whole entry, looked up): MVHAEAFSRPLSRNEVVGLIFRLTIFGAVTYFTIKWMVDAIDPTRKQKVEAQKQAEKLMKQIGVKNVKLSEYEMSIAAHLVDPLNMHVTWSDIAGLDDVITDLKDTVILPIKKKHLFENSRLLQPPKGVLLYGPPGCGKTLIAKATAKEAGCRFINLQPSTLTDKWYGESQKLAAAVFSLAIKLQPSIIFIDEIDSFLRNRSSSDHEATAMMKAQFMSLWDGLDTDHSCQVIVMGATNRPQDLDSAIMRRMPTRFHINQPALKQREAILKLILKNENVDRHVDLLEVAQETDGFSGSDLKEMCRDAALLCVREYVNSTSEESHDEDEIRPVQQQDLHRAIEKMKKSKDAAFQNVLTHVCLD
Chain of UniProt Q13555 (Q13555 whole entry, looked up): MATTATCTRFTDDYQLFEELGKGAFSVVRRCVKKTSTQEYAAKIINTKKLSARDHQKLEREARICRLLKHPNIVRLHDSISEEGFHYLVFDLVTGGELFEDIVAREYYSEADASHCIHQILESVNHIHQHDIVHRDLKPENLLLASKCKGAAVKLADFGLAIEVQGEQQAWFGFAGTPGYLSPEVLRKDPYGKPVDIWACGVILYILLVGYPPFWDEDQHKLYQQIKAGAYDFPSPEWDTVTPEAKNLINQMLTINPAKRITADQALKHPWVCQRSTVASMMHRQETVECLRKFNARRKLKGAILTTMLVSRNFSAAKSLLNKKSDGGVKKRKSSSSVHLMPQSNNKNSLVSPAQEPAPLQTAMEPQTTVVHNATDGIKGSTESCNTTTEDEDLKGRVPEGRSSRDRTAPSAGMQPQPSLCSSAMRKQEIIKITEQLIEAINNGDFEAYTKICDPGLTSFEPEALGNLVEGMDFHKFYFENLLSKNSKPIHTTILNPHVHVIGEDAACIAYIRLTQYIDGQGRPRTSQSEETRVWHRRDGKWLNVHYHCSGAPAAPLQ
Chain of UniProt P18859 (P18859 whole entry, looked up): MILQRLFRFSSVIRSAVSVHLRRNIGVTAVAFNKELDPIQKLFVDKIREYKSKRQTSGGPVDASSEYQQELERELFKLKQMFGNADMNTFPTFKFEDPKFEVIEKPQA
Chain of UniProt O75909 (O75909 whole entry, looked up): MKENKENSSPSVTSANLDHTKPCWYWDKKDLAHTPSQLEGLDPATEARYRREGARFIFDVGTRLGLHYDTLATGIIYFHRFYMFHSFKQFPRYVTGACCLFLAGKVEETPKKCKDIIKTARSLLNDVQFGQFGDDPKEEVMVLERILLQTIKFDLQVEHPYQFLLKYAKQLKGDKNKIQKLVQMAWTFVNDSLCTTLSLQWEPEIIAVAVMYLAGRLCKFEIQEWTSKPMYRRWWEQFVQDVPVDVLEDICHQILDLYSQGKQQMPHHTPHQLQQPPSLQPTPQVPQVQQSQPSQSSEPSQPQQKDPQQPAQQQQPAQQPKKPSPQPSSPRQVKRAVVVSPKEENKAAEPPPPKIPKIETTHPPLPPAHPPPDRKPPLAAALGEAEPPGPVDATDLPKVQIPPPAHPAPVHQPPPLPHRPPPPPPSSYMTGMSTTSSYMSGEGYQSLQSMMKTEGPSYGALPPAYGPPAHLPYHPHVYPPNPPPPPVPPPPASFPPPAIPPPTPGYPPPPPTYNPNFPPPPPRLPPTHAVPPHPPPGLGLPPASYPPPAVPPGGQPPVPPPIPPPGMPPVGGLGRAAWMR
Chain of UniProt P49069 (P49069 whole entry, looked up): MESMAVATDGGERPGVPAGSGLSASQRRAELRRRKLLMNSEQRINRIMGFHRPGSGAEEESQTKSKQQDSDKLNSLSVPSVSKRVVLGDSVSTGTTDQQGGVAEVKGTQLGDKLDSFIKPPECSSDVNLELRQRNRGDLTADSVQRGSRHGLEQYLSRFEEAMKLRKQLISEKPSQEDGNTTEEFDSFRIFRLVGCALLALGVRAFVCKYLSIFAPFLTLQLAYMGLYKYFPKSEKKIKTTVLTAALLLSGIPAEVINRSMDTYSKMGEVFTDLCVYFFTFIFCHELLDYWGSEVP

log2 fold change, inactive:
BLOC1S6 (UniProt Q9UL45) 0.096
BAG4 (UniProt O95429) 0.038
CCNC (UniProt P24863) -0.029
CALM2 (UniProt P0DP24) -0.06
CEP76 (UniProt Q8TAP6) -0.02
CDS2 (UniProt O95674) -0.152
CCAR2 (UniProt Q8N163) -0.007
CDKN2AIP (UniProt Q9NXV6) 0.001
BRD3 (UniProt Q15059) -0.185
CEP120 (UniProt Q8N960) -0.151
C18orf25 (UniProt Q96B23) -0.008
CDAN1 (UniProt Q8IWY9) -0.032
ATAD1 (UniProt Q8NBU5) -0.031
CCT6A (UniProt P40227) 0.005
C5orf51 (UniProt A6NDU8) -0.023
CHCHD4 isoform 2 (UniProt Q8N4Q1) -0.028
CCPG1 isoform 5 (UniProt Q9ULG6) -0.073
CD63 (UniProt P08962) -0.009
CES2 isoform 4 (UniProt O00748) 0.001
CFDP1 (UniProt Q9UEE9) -0.026
AURKAIP1 (UniProt Q9NWT8) -0.071
CCDC186 (UniProt Q7Z3E2) 0.001
ATP13A1 (UniProt Q9HD20) 0.065
ATXN2 (UniProt Q99700) -0.028
CHCHD2 (UniProt Q9Y6H1) 0.136
CDC40 (UniProt O60508) 0.097
CCNK isoform 4 (UniProt O75909) -0.011
C18orf32 (UniProt Q8TCD1) 0.062
CHAF1A (UniProt Q13111) 0.036
CAMK2G isoform 8 (UniProt Q13555) -0.125
CBX1 (UniProt P83916) 0.012
ATP5PF isoform 2 (UniProt P18859) -0.051
CCNB1 (UniProt P14635) 0.006
BCL2L12 (UniProt Q9HB09) 0.013
ATP11A (UniProt P98196) -0.012
CAMK1 (UniProt Q14012) -0.023
CAMLG (UniProt P49069) 0.046
CHAC2 (UniProt Q8WUX2) -0.027
CANX isoform 2 (UniProt P27824) -0.011
BRD2 isoform 2 (UniProt P25440) -0.064
